The results in this text go back to publication PMC4552634, “A New Set of Chemical Starting Points with Plasmodium falciparum Transmission-Blocking Potential for Antimalarial Drug Discovery” (PLoS ONE, 2015).

Read-outs that look alike come from different tables or passages of the source. Out of some 13,000 compounds screened, about 3,200 (25%) showed an effect of 50% or more. The list shows a part of the results.

The test system of the test is P. falciparum stage V gametocytes. Further details: BacTiter-Glo ATP luminescence viability of purified stage V gametocytes in 384-well plates, per cent inhibition versus DMSO. Conditions: 48 h, 5 µM, inhibitor.

In general, % Inhibition refers to the relative decrease from the control value, in per cent. Turning to `COc1cc2nc(N3CCC(CNC(=O)c4ccc(-c5ccc(C(=O)N(C)C)cc5OCCN(C)C)cc4)CC3)nc(N)c2cc1OC` [TCMDC-138760], the “% Inhibition” value was 100.1%. For `CN(C)C1CCN(Cc2ccc(N3CCN(Cc4cccc5[nH]ccc45)CC3)nc2)CC1` [TCMDC-125091], the “% Inhibition” value is on record as 12.57%.

In the case of `C=C[C@]1(C)C[C@@H](OC(=O)CNC[C@@H](O)CN2C[C@H](c3ccnc4ccc(OC)nc34)OC2=O)[C@]2(C)[C@H](C)CC[C@]3(CCC(=O)[C@H]32)[C@@H](C)[C@@H]1O` [TCMDC-135366], the “% Inhibition” value is on record as -2.122%.

Regarding `COc1ccc2[nH]cc(C3CCN(CCCCCNC(=O)c4ccc(-c5ccccc5)cc4)CC3)c2c1` [TCMDC-139053], the “% Inhibition” value came to 30.55%. The same measure, in the same setting: with `CC(=O)Nc1cccc(C(=O)Nc2ccc(-c3cccc(-c4nc5ccc(F)cc5[nH]4)c3)cc2)c1` [TCMDC-132135] the figure was -4.902%. The same measure, in the same setting: with `O=C(Nc1ccc2c(c1)CCN2C1CCN(Cc2cc(F)cc(F)c2F)C1)c1ccco1` (stereo not drawn) [TCMDC-135071] the figure was -23.05%; with `CC1(C)N=C(N)N=C(N)N1c1ccccc1` [TCMDC-123984], -31.19%; with `CN1CCN(CCCNCc2ccccc2-c2cccc(CNCc3ccc4c(c3)OCO4)c2)CC1` [TCMDC-140476], 103.3%. On the same count and under the same terms, under `COc1ccc(C(=O)Nc2ccc3nc(N4CCCCC4)cc(C)c3c2)cc1[N+](=O)[O-]` [TCMDC-125448] stands -8.807%. On to `CN1CCC(C(=O)N(Cc2ccc(-c3ccc(CNCCc4ccc(S(C)(=O)=O)cc4)cn3)cc2)C2Cc3ccccc3C2)CC1` [TCMDC-141508], for which the “% Inhibition” value amounted to 99.19%.

For `Cc1cccc2[nH]c(-c3ccc(-c4ccc(NC(=O)Nc5ccc(F)c(F)c5F)cc4)cc3)nc12` [TCMDC-133232], the “% Inhibition” value stood at 3.128%. Still for that read-out and setting: under `O=C(Nc1ccc(Cl)c(C(F)(F)F)c1)N[C@H]1CCN(CCCCCNC(=O)C2CC2c2ccc(Cl)c(Cl)c2)C1` (stereo partly drawn) [TCMDC-136274] stands 80.05%. Still for that read-out and setting: with `COc1cc(CNC[C@@H](O)[C@H](Cc2ccccc2)NC(=O)c2cc(C3CCCC3)cc(N3CCCC3=O)c2)cc(OC)c1` [TCMDC-134558] the figure was -9.273%; with `O=C(NCCc1ccccc1F)c1ccc(N2CCN(c3ccncc3)CC2)cn1` [TCMDC-135154], -6.834%; with `Nc1cc(C(F)(F)F)ccc1Cl` [TCMDC-123950], 13.58%.

`O=[N+]([O-])c1cccc(-n2nc(NCc3ccc(Cl)cc3)nc2-c2ccc(F)c(C(F)(F)F)c2)c1` [TCMDC-133541]: the “% Inhibition” value came out at 77.17%.

For `OC(CNC1CCCCCC1)c1ccc(Cl)c(Cl)c1` (stereo not drawn) [TCMDC-141990], the “% Inhibition” value was -11.57%. Regarding `Cc1noc(C)c1CN1CCCN(c2ccc3c(c2)CCN(Cc2ccc(-c4ncc[nH]4)cc2)CC3)CC1` [TCMDC-136548], the “% Inhibition” value amounted to -0.683%.

As for `Fc1cccc(COc2ccc(Nc3ncnc4sc(C#Cc5ncc[nH]5)cc34)cc2Cl)c1` [TCMDC-135407], the “% Inhibition” value is on record as -1.353%. Regarding `Cc1cc(-c2cccc(CNC3CCN(C)CC3)c2)ccc1S(=O)(=O)NCCN1CCCC1` [TCMDC-132383], the “% Inhibition” value stood at 87.02%. Same read-out and setting: under `CCN(CC)CCCCNc1cc(-c2[nH]c(C(C)(C)C)nc2-c2ccc3cc(OC)ccc3c2)ccn1` [TCMDC-141246] stands 101.1%. Still for that read-out and setting: under `Cc1cc(Nc2cccc(C(F)(F)F)c2)nc(NCc2ccccc2)n1` [TCMDC-125566] stands 3.225%; under `CCN(CC)CCOc1ccc(Nc2ncc3cc(-c4c(Cl)cccc4Cl)c(=O)n(C)c3n2)cc1` [TCMDC-140940], 0.9022%. Same read-out and setting: under `C[C@H](NC(=O)C1CCCC1)C(=O)Nc1ccc(-c2ccc(-c3nc4ccc(C(F)(F)F)cc4[nH]3)cc2)cc1` [TCMDC-137052] stands -25.16%; under `COc1cccc(CCc2ccc(O)c3c2C[C@H]2C[C@H]4[C@H](N(C)C)C(=O)C(C(N)=O)=C(O)[C@@]4(O)C(=O)C2=C3O)c1` [TCMDC-138636], 7.419%. As to `CC(=O)N(C)c1ccc(C(=O)Nc2cccc(-c3cccc(-c4nc5ccc(C(F)(F)F)cc5[nH]4)c3)c2)cc1` [TCMDC-136849], the “% Inhibition” value is -19.52%. On the same count and under the same terms, with `CC(CCCC(=O)Nc1ccc(CC(C)NCCc2cccc(Cl)c2)cc1)NCCc1cccc(Cl)c1` (stereo not drawn) [TCMDC-139798] the figure was 110.2%; with `CCN(CC)CCN(Cc1ccc(-c2ccc(C(F)(F)F)cc2)cc1)C(=O)Cn1c(CCc2cccc(F)c2F)nc(=O)c2sccc21` [TCMDC-140937], 80.29%; with `O=C(Nc1ccc([N+](=O)[O-])cc1Br)c1cc2ccccc2nc1Cl` [TCMDC-124537], 29.24%. Same read-out and setting: under `CC(=NNC(=N)N)C(=O)Nc1ccc(Cl)c(Cl)c1` [TCMDC-137564] stands -28.53%; under `Cn1cccc1CCNCc1ccc(-c2cccc(-c3nc4ccccc4[nH]3)c2)cc1.O=C(O)C(F)(F)F` [TCMDC-132543], 2.509%. On to `Cc1cccc2[nH]c(-c3ccc(-c4ccc(CN5CCN(c6ccncc6)CC5)cc4)cc3)nc12` [TCMDC-132919], for which the “% Inhibition” value is on record as 17.4%. On the same count and under the same terms, under `CC(C)(C)OC(=O)NCCc1cccc(-c2c[nH]c3ncc(-c4cccc(NS(C)(=O)=O)c4)cc23)c1` [TCMDC-136294] stands 27.56%; under `COc1ccc(NC(=O)Nc2ccc(-c3ccncc3)c(C(F)(F)F)c2)cc1N1CCN(C)CC1` [TCMDC-139213], -9.659%; under `COc1c(I)cc(Cc2cnc(N)nc2N)cc1I` [TCMDC-138050], -8.492%.

Regarding `N#Cc1ccc(C(=O)NC2CCN(CCCCCNC(=O)/C=C/c3ccc(Cl)c(Cl)c3)CC2)cc1` [TCMDC-135837], the “% Inhibition” value stood at 78.66%. The same measure, in the same setting: under `CC(C)C[C@H](NC(=O)c1cc2ccccc2s1)C(=O)N[C@H]1CCN(Cc2ccc(OC3CCN(C)C3)c(Cl)c2)C1` (stereo partly drawn) [TCMDC-140293] stands 19.83%; under `CCOC(=O)N[C@@H]1CN[C@@H](C#Cc2cc3c(Nc4ccc(OCc5cccc(F)c5)c(Cl)c4)ncnc3s2)C1` [TCMDC-135402], -37.93%; under `N#Cc1cccc(Nc2nccc(NCC(O)c3ccccc3C(F)(F)F)n2)c1` (stereo not drawn) [TCMDC-136576], -28.54%. Still for that read-out and setting: under `CCS(=O)(=O)c1ccc(-c2cnc3[nH]cc(-c4ccc(N)cc4)c3c2)cc1` [TCMDC-132582] stands 93.29%. In the case of `CCOc1ccccc1CNc1nccc(NCCc2cn(C)c3ccccc23)n1` [TCMDC-135123], the “% Inhibition” value came to 47.81%. In the case of `O=C(N[C@@H](Cc1ccccc1)[C@H](O)CNC1CCCc2ccccc21)c1cc(C2CCCC2)cc(N2CCCC2=O)c1` (stereo partly drawn) [TCMDC-134656], the “% Inhibition” value is on record as -0.2102%. For `O=C(Nc1cccc(C(F)(F)F)c1)c1cc([N+](=O)[O-])cc2cn[nH]c12` [TCMDC-125395], the “% Inhibition” value is 7.696%. With `COc1ccc2ncc(F)c(CCN3CC(O)C(CNCc4nc5c(cc4Cl)OCC(=O)N5)C3)c2n1` (stereo not drawn) [TCMDC-136031], the “% Inhibition” value (% Inhibition) is listed as 24.96%. Regarding `COc1ccc(CC(C)CON2C(N)=NC(N)=NC2(C)C)cc1` (stereo not drawn) [TCMDC-131722], the “% Inhibition” value was 5.106%.

For `Nc1ccc2[nH]cc(C3CCN(CC4CCC(NC(=O)/C=C/c5ccc(Cl)c(Cl)c5)CC4)CC3)c2n1` (stereo not drawn) [TCMDC-140064], the “% Inhibition” value came out at 97.26%. Same read-out and setting: with `Cc1c(CNCCCNc2cc(=O)c3ccccc3[nH]2)sc(C(F)F)c1Br` [TCMDC-141322] the figure was -67.17%. The same measure, in the same setting: under `COc1ccc(-c2ccc(NC(=O)c3ccc(C#N)cc3)c(F)c2)cc1CN(C)CCN(C)C` [TCMDC-133366] stands 57.41%.
